# Sampled rows, rich in hits. Any-hit rate of the full collection: about 3.4%.
# KAT2A inh = qHTS Assay for Inhibitors of GCN5L2; 390,000 tested, 0.21% active; GCN5L2 HAT assay, ThioGlo1 CoA-SH fluorescence; Potency, µM (series often up to 58.9 µM), for inactives: at the top dose activity change, negative = inhibition, usual class: inhibitors; Histone acetyltransferase KAT2A (Homo sapiens), Q92830; also: % is scaled to controls: 0 for no effect and ±100 for the full control effect
#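 Compounds, pin-transferred from DMSO stocks, meet 20nM GCN5L2 for 15 min before the reaction begins with H3(1-25) peptide (75uM) and acetyl-CoA (70uM). Thiol-reactive ThioGlo1 reports CoA release over 20 min at room temperature.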
# VDR inh = Inhibitors of the vitamin D receptor (VDR): qHTS; Vitamin D3 receptor (Homo sapiens), P11473; Potency, µM, without a hit: max response, negative = inhibition, hits mostly inhibitors; 400,000 tested, 0.93% active; VDR-SRC2-3 peptide fluorescence polarization, 2 h; also: % is scaled to controls: 0 for no effect and ±100 for the full control effect
#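 Reagent solutions, kept cold and dark, are dispensed first; compounds are then pinned in at 23 nl, plates briefly spun, and incubated 2 h at ambient temperature. Inhibition of VDR–SRC2-3 peptide binding is read by fluorescence polarization.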
# PKM2 activator = qHTS Assay for Activators of Human Muscle isoform 2 Pyruvate Kinase; Pyruvate kinase PKM (Homo sapiens), P14618; purified PKM2, Kinase-Glo ATP luminescence, activation; response scale: 0% is enzyme alone, no compound; Potency, µM (titrated, usually from 57.5 µM), for the others: top-dose activation, usual class: activators; 260,000 tested, 0.34% active; also: % is scaled to controls: 0 for no effect and ±100 for the full control effect; nearly all actives have a fitted effect of over 55% in size
#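 Purified hPK-M2 (>95%) run at intermediate activity with 0.1 mM ADP and 0.5 mM PEP in 50 mM imidazole pH 7.2, KCl, MgCl2; 1 h room temperature. ATP formed read by Kinase-Glo luminescence; normalized to uninhibited and no-enzyme controls.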
# Mito fusion yeast = qHTS Assay for Small Molecule Inhibitors of Mitochondrial Division or Activators of Mitochondrial Fusion. S. cerevisiae fusion-defective mutant growth rescue, CellTiterGlo 48 h. Potency, µM (series often up to 46.1 µM), without a hit: top-dose growth rescue (activation), usual class: activators. 320,000 tested, 0.23% active. AID 485298, 2010; also: % of control where 0% means no effect; nearly all actives have a fitted effect of over 45% in size
#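 S. cerevisiae fusion-defective temperature-sensitive mutants (e.g. fzo1-1, mgm1-5) grown 48 h at 37C in YPEG (ethanol/glycerol non-fermentable) medium with 23 nl compound per well; growth rescue read as CellTiterGlo luminescence.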
# PLK1 PBD inh = qHTS for Inhibitors of PLK1-PDB (polo-like kinase 1 - polo-box domain): Primary Screen; Serine/threonine-protein kinase PLK1 (Homo sapiens), P53350; 360,000 tested, 2.8% active; AID 720504, 2013; Plk1 PBD binding of FITC phosphopeptide, fluorescence polarization; Potency, µM, for inactives: max response, negative = inhibition, most hits filed as inhibitors; also: series mostly up to about 57 µM; % is scaled to controls: 0 for no effect and ±100 for the full control effect; nearly all actives have a fitted effect of over 65% in size
# GLS inhibitor = qHTS for Inhibitors of Glutaminase (GLS). 410,000 tested, 0.21% active. Potency, µM (titrated, usually from 45.5 µM), without a hit: at the highest dose activity change, negative = inhibition, hits mostly inhibitors. GLS enzymatic activity, qHTS titration. Glutaminase kidney isoform, mitochondrial (Homo sapiens), O94925. AID 624170, 2012; also: % is scaled to controls: 0 for no effect and ±100 for the full control effect
# Target sequence (O94925 whole entry, looked up, canonical isoform): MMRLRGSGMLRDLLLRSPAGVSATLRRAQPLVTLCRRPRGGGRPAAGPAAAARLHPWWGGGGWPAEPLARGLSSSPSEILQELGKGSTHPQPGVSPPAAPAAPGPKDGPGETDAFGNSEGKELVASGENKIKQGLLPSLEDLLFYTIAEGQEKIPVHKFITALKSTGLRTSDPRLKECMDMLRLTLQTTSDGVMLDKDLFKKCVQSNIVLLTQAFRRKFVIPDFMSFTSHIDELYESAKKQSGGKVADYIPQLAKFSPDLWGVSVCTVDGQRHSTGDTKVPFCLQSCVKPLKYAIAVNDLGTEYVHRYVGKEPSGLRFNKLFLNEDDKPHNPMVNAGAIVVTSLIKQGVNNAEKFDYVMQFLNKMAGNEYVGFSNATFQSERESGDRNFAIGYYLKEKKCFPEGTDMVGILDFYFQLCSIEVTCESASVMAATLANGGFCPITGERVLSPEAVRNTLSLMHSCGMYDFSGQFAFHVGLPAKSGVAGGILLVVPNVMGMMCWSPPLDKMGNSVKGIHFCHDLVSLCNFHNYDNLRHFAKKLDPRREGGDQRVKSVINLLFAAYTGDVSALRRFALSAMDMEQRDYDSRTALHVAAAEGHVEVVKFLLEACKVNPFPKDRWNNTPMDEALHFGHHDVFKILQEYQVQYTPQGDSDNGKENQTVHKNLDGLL
#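 Human kidney-isoform GLS in 45 mM KH2PO4 pH 8.2, 0.02% Tween-20, with compound, started with 1mM L-Glutamine (added stock). Glutamate oxidase/HRP/Amplex red coupled fluorescence read at start and after 30 min at RT.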
# * = called active by the depositor; ? = inconclusive; · = not tested or not shown; ! = a repeat was not active; [ ] = dose if it differs, or a comment. Calls follow the shape of the dose curve; as a rule, active = well fitted curve in the direction sought with a large enough effect; inconclusive = small, poorly fitted or top-dose-only effect, or another doubt; inactive = no such curve, though single readings can be large; an effect the other way counts as inactive or inconclusive. Potency is read from the fitted curve at half-maximal effect.
SMILES,KAT2A inh,VDR inh,PKM2 activator,Mito fusion yeast,PLK1 PBD inh,GLS inhibitor
O=C(NC1CCCC1)c1cccc(S(=O)(=O)N2CCCC2)c1,0%,44%,·,-2%,-11%,-2%
CC(C)Oc1ccc(C(=O)Nc2ccccc2N2CCCC2)cc1,-6%,-8%,0%,4%,27µM*,22%
Cn1cnnc1Sc1cc(N2CCN(S(=O)(=O)c3ccccc3)CC2)ccc1[N+](=O)[O-],-11%,-3%,0.22µM*,-3%,-18%,-2%
COc1ccccc1CNC(=O)C1CCC(CNS(=O)(=O)c2ccc(F)cc2)CC1 (stereo unspecified),8%,7%,·,5%,-6%,6%
COc1ccc(NC(=O)c2c[nH]n3c(=O)cc(C4CCN(C(=O)OC(C)(C)C)CC4)nc23)cc1Cl,-11%,-9%,3%,2%,24µM*,-10%
O=C(O)C1C2C=CC(O2)C1C(=O)Nc1ccc(S(=O)(=O)N2CCc3ccccc32)cc1 (stereo unspecified),-17%,17%,?,-5%,-12%,1%
CCC(C)NC(=O)c1ccccc1NC(=O)CN1C(=O)c2cccc3cccc1c23 (stereo unspecified),-16%,11%,·,·,·,1%
O=C1CC(c2ccccc2)Cc2[nH]c(=O)c(C(=O)Nc3cccc(F)c3)cc21 (stereo unspecified),-15%,-1%,·,·,·,1%
CCOC(=O)c1c(CSC(=N)N)n(C)c2cc(Br)c(OC(C)=O)cc12,-2%,3%,16µM*,-4%,-7%,-8%
Cc1onc(-c2ccccc2)c1C(=O)NCCCc1ccccc1,-3%,?,·,-5%,-6%,-3%
Cn1c(Sc2ccc(C(=O)O)cc2[N+](=O)[O-])nnc1-c1ccccc1,-5%,79µM*,-1%,0%,4.2µM*,-10%
CCOc1cc(/C=C2\C(=N)N3N=C(N4CCCCC4)SC3=NC2=O)ccc1OC(=O)c1ccco1,31%,-29%,0%,-1%,?,4%
COc1cccc(Nc2ncc3nc(-c4cc(F)cc(F)c4)c(=O)n(C4CC4)c3n2)c1,1%,1%,·,·,·,·
O=C(CCl)c1ccc2c(c1)CCN2C(=O)C1CCCCC1,-6%,45µM*,0%,-38%,0.75µM*,12%
Cc1cc(Cl)nc(SCC(=O)c2ccccc2)n1,-2%,10%,-4%[11.5 µM],-2%,1%,14%
Cn1nc(C(C)(C)C)cc1C(=O)N1CCCC(c2cc(C(=O)NCc3ccccc3)no2)C1 (stereo unspecified),·,·,·,·,-5%,1%
Cc1cccc(C)c1NC(=O)C(c1ccccc1)N1CCC(c2ccccc2)CC1 (stereo unspecified),·,·,·,·,-2%,·
Cc1cc(Cl)ccc1OC(C)C(=O)Nc1ccc(S(=O)(=O)Nc2cnc3ccccc3n2)cc1 (stereo unspecified),?,-63%,0%,22%,21µM*,-13%
CCOC(=O)CSc1nc(-c2ccccc2)ns1,-6%,?,7%,0%,3.4µM*,?
Cc1noc(C)c1-c1nc(NCc2ccccc2)c2ccccc2n1,25µM*,35µM*,·,·,·,·
Cc1oc(=O)c(NC(=O)c2cccc(Cl)c2)cc1C(=O)c1ccccc1,-16%,40µM*,7.1µM*,-3%,-16%,2%
CN(C)c1nc(N)c(C(=O)Nc2cccnc2)nc1Cl,·,·,-5%,·,·,·
NC(=O)c1c(NC(=O)C2CCCO2)sc2c1CCCC2 (stereo unspecified),-14%,-28%,7%,0%,11µM*,-14%
COC(=O)CCC(=O)OC1(C)C(=O)C=C2C=C(c3ccsc3)OC=C2C1=O (stereo unspecified),·,-19%,·,·,?,13µM*
CCc1ccc(-c2nc(CS(=O)CC(=O)NCCCN3CCC(C)CC3)c(C)o2)cc1 (stereo unspecified),-6%,-9%,·,9%,27µM*,4%
SMILES,KAT2A inh,VDR inh,PKM2 activator,Mito fusion yeast,PLK1 PBD inh,GLS inhibitor
Cc1cc(C)cc(N2C(=O)CN(Cc3ccccc3)C2=S)c1,-30%,-26%,·,7%,24µM*,14%
Oc1ccccc1N1CCN(c2ccc3ccccc3n2)CC1,-10%,-21%,·,17%,-8%,10µM*
COc1cc(/C=N/N=C2\CC3CCC2(C)C3(C)C)ccc1O (stereo unspecified),·,-10%,14%,-2%,-13%,9%
CC(=O)CSc1nc2ccccc2s1,25%,10%,-2%,-3%,27µM*,-8%
O=C(Nc1ccc(NC(=O)c2ccccc2Cl)nc1)c1ccncc1,-5%,15%,-2%,1%,-3%,-3%
COc1ccc(OCC(=O)NC(=S)Nc2ccc3c4c(cccc24)CC3)cc1,0%,-2%,4%,0%,-7%,0%
COc1ccc(OC)c2sc(N(CCCN(C)C)C(=O)CCS(=O)(=O)c3ccccc3)nc12,0%,?,·,0%,7.5µM*,12%
CCOCCc1nn2c(=O)cc(COC(=O)c3ccco3)nc2s1,-3%,-3%,·,·,·,1%
Cn1ccnc1SCC(=O)Nc1ccc([N+](=O)[O-])cn1,-14%,5%,14%,2%,-1%,-11%
O=c1cc(-c2ccc(O)cc2)oc2c(O)c(O)c(O)c(O)c12,0%,-28%,-46%,-3%,-25%,11µM*
N#Cc1c(Nc2ccccc2C(F)(F)F)s[nH]c1=O,?,?,-12%,23%,27µM*,-24%
CN1C2CCC1CC(NC(=O)n1c(=O)[nH]c3ccccc31)C2 (stereo unspecified),·,·,·,·,·,-3%
CCOC(=O)c1sc2nc3c(SCCC(=O)O)cc(C(=O)c4cc(OC)ccc4O)cn3c(=O)c2c1C,0%,-4%,0%,?,?,5.6µM*
COc1ccc(CCNc2nc(=S)[nH]c3cc(OC)c(OC)cc23)cc1OC,-3%,5%,0%,-11%,-4%,-14%
O=C(CCN1CCC2CCC(C2)C1)c1ccccc1 (stereo unspecified),·,71µM*,·,·,13µM*,1%
CC1=C(/C=C/C(=O)O)C(C)(C)CCC1,-3%,-19%,2%,8%,-8%,-1%
CCNc1ncc2nc(-c3ccc(F)cc3)c(=O)n(C)c2n1,-4%,6%,·,·,·,·
CCOC(=O)c1c2c3c(cccc3n(C)c1=O)C(=O)c1ccccc1-2,-20%,2%,2%,4%,-10%,-8%

# Screening results (PubChem BioAssay)
